# Experimental data from PubChem BioAssay AID1117359 (Southern Research Institute, 2015).
# Hit rate of the full screen: of about 1,500 compounds, about 460 (31%) were called active.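 Rule for the calls: active = viability at or below 80% at any tested concentration, marking the compound as toxic; inactive = the rest.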 Not all results are given here. Entries with a potency or affinity are not part of this list.
# Experiment: THP-1 cell cytotoxicity, dose response, cytotoxicity control for Vif-APOBEC3G degradation inhibitor project, THP-1 cells (AID 1117359)
# Details: THP-1 viability, CellTiter-Glo luminescence, 72 h; series mostly up to 40 µM
row,SMILES,outcome
1,CC1CCC/C(=C\Nc2ccc(O)cc2)C1=O (centres undefined),inactive
2,CCC1CCC2(CC1)NC(=O)N(CC(=O)Nc1ccc(OC)c(Cl)c1)C2=O (centres undefined),inactive
3,C=C(C)C(=O)Nc1cccc(C2=NOC3(C2)C[C@H](C(N)=O)N(C(=O)COc2ccc(Cl)cc2)C3)c1 (some centres undefined),inactive
4,Cc1nc2nc(-c3ccco3)nn2c(C)c1Cl,inactive
5,CC(=O)Nc1ccc(N=Nc2ccccc2)cc1,inactive
6,O=S(=O)(O)c1cc(O)c2ccc(Nc3ccccc3)cc2c1,inactive
7,CCn1c(SC(C)C(=O)O)nc2sc3c(c2c1=O)CCC3 (centres undefined),inactive
8,COc1ccc(N/N=C(\C#N)C(=N)SCc2ccccc2)cc1,inactive
9,CC(=O)c1ccccc1NC(=O)COC(=O)CN1C(=O)C2CCCCC2C1=O (centres undefined),inactive
10,Cc1cc2cc3c(=O)[nH]c(=O)nc-3n(CC(O)C(O)C(O)CO)c2cc1C (centres undefined),inactive
11,CN(CCO)CC(O)CN(c1ccccc1)c1ccccc1 (centres undefined),inactive
12,Oc1cc2c(cc1O)[C@H]1c3ccc(O)c(O)c3OC[C@@]1(O)C2,inactive
13,C(=C\c1ccco1)/c1ccc2ccccc2n1,inactive
14,O=C(O)c1ccc(-n2cccc2/C=C2/NC(=O)N(c3ccccc3)C2=O)cc1,inactive
15,O=C(O)c1ccc(-n2cccc2/C=C2/NC(=O)N(c3cccc(Cl)c3)C2=O)cc1,inactive
16,COc1ccc(CCN2CC(C(=O)NCC(c3ccccc3)N(C)C)CC2=O)cc1OC (centres undefined),inactive
17,CN1CCN(C(=O)c2ccc(N(C)S(=O)(=O)c3cccs3)cc2)CC1,inactive
18,COC1=CC(=O)C(C2CC(=O)c3c(O)cc(O)cc3O2)=CC1=O (centres undefined),inactive
19,Cc1c(O)cc2c(c1O)C(=O)CC(c1ccc(O)cc1)O2 (centres undefined),inactive
20,C(=N\Nc1nncn1/N=C/c1ccco1)/c1ccco1,inactive
21,Cn1c(=O)c2c(ncn2CC(=O)N/N=C/C=C/c2ccco2)n(C)c1=O,inactive
22,COc1ccc2[nH]c(C(=O)O)c(CCN3C(=O)c4cccc([N+](=O)[O-])c4C3=O)c2c1,inactive
23,COc1ccc(N2CCN(CC(=O)c3c(C)n(C)c4ccc(OC)cc34)CC2)cc1,inactive

row,SMILES,outcome
1,Cn1c2ccccc2c2ccc3c(c21)C(=O)C=CC3=O,inactive
2,Cc1ccc(N=Nc2ccc(N)cc2C)c(S(N)(=O)=O)c1,inactive
3,O=C1CNC(=O)/C1=C/c1ccc(Br)cc1,inactive
4,O=C(COC(=O)c1ccc(O)cc1O)NNC(=O)c1cccs1,inactive
5,CC[n+]1ccc(C)c2cc(P(=O)(c3ccccc3)c3ccccc3)ccc21,inactive
6,Cc1ccc(S(=O)(=O)n2ccc(=O)[nH]2)cc1,inactive
7,O=C(CCS(=O)(=O)c1ccc(Br)cc1)NC1CCCC1,inactive
8,Cc1cc(NS(=O)(=O)c2cc(Cl)sc2Cl)no1,inactive
9,Cc1cc(O)cc(O)c1C(=O)Cc1cnn(-c2ccccc2)c1,inactive
10,CCC1=C2CC[C@H]3C(=O)NC(=O)[C@H]3[C@H]2[C@@]2(Cc3ccccc3)C(=NCC(=O)OC)OC(=O)N2C1=O,inactive
11,CCN(CC)S(=O)(=O)c1cccc(NN=c2c(=O)c3ccccc3c2=O)c1,inactive
12,CCc1ccc2c(c1)cc(C)c1nnc(SCC(=O)Nc3cc(OC)c(OC)cc3C(=O)O)n12,inactive
13,COC/C=C/C1=CC2=CC(=O)C(C)(OC(=O)c3cnc4ccccc4n3)C(=O)C2=CN1c1ccccc1 (centres undefined),inactive
14,Nc1ccc2c(O)cc(S(=O)(=O)O)cc2c1,inactive
15,CCOC(=O)C1CCN(c2ncnc3cc(OC)c(OC)cc23)CC1,inactive
16,O=C(O)C1OC(Oc2c(-c3ccc(O)c(O)c3)oc3cc(O)cc(O)c3c2=O)C(O)C(O)C1O (centres undefined),inactive
17,COC(=O)C1=C(O)/C(=C\c2ccc(CNC(=O)C(=O)Nc3ccc(C)cc3)o2)N=C1C,inactive
18,CC(Sc1nnc(C2CC2)n1C)C(=O)Nc1ccc(N2CCOCC2)cc1 (centres undefined),inactive
19,CC1=C(C#N)C(=O)N(C2CCS(=O)(=O)C2)C(=O)/C1=C\c1ccco1 (centres undefined),inactive
20,O=C1c2ccccc2C(=O)N1/N=C/c1ccc(O)c(O)c1O,inactive
21,Nc1ccc(Nc2ccccc2)c(S(=O)(=O)O)c1,inactive
22,Cc1ccc(NC(=O)COc2ccc(/C=N/NC(=O)CSCc3ccccc3)cc2)cc1,inactive
23,CCCCC1=CC2=CC(=O)C(C)(OC(=O)c3cnc4ccccc4n3)C(=O)C2=CO1 (centres undefined),inactive

row,SMILES,outcome
1,c1cnc(N2CCN(c3cnccn3)CC2)nc1,inactive
2,COc1ccc(CN2CCNC(=O)C2CC(=O)NC2CCCC2)cc1OC (centres undefined),inactive
3,CCN(CC)S(=O)(=O)c1ccc(C(=O)NCc2n[nH]c(=S)n2-c2ccccc2OC)cc1,inactive
4,Cc1ccc2c(c1)NC(=O)c1cc([N+](=O)[O-])ccc1O2,inactive
5,NS(=O)(=O)c1ccc(NC(=O)COC(=O)CC2Sc3ccccc3NC2=O)cc1 (centres undefined),inactive
6,CCOC(=O)c1ccc(NS(=O)(=O)c2ccc3oc(=O)[nH]c3c2)cc1,inactive
7,COC(=O)c1ccc(C(=O)OC)c(NC(=O)Cc2cccs2)c1,inactive
8,COc1ccc(CCNC(=O)/C=C/c2ccco2)cc1,inactive
9,CC[C@H](C)[C@H](NC(N)=O)C(=O)NCCc1ccc(OC)cc1,inactive
10,Nc1ccc(Oc2ncccn2)cc1,inactive
11,CCOC(=O)c1[nH]nc(-c2c(O)cc(C)cc2O)c1-c1csc(C)n1,inactive
12,CC(C)OCCCNC(=O)c1cccs1,inactive
13,O=C(Nc1ccccc1)c1ccc(S(=O)(=O)N(CCO)CCO)cc1,inactive
14,CC(C)CN1C(=O)c2ccc(C(=O)Nc3ccc(O)cc3C(=O)O)cc2C1=O,inactive
15,CS(=O)(=O)c1ccc(Cl)c(NC(=O)COC(=O)COc2ccc3c(c2)CCC3)c1,inactive
16,CCOc1ccc(NC(=O)CCS(=O)(=O)c2ccc(Br)cc2)cc1,inactive
17,Cc1ccsc1C=Nc1ccc(O)cc1,inactive
18,Oc1ccc(N=Cc2sc3ccccc3c2Cl)cc1,inactive
19,Cc1nccn1CC(=O)N/N=C/c1ccc(O)c(O)c1,inactive
20,NC(=S)N=Nc1c(O)cc(O)c2[nH]c(=O)ccc12,inactive
21,Cc1n[nH]c(=S)n(NC(=O)/C=C/C(=O)Nn2c(=S)[nH]nc(C)c2=O)c1=O,inactive
22,CCN(CC)C(=O)NCc1c(C)cc(C)cc1C,inactive
23,CCOC(=O)C(=O)Cc1cccnn1,inactive

row,SMILES,outcome
1,CC(=O)c1ccc(S(=O)(=O)Nc2cccc(-n3cnnn3)c2)cc1,inactive
2,CC1CCC(NC(=O)CCS(=O)(=O)c2ccc3c(c2)CCN3C(=O)C2CC2)CC1 (centres undefined),inactive
3,CCc1ccc(-c2nc(SCC(=O)c3c(N)n(C4CC4)c(=O)[nH]c3=O)n[nH]2)cc1,inactive
4,COCCn1c(SCC(=O)N2CCC(C)CC2)nc2c([nH]c3ccccc32)c1=O,inactive
5,O=C(c1ccc2nc(-c3ccco3)c(-c3ccco3)nc2c1)N1CCN(c2ncccn2)CC1,inactive
6,N#Cc1ccccc1S(=O)(=O)N1CCN(C(=O)CN2CCCC2c2cccs2)CC1 (centres undefined),inactive
7,Cc1ccccc1OCC(=O)OCC(=O)c1ccc(OC(=O)c2ccccc2)cc1,inactive
8,Cc1cc(C(=O)NNC(=O)CCC2CCCCC2)c(C)o1,inactive
9,COc1ccccc1OCC(=O)NCC1CCCN(Cc2cnn(C(C)C)c2)C1 (centres undefined),inactive
10,CCOc1ccc(N(CC(=O)NCCC2=CCCCC2)S(=O)(=O)c2ccccc2)cc1,inactive
11,O=C(c1cc(COc2cccc3cccnc23)on1)N1CCC[C@H]1CO,inactive
12,CC(Oc1cccc2cccnc12)C(=O)N/N=C/c1ccc2c(c1)OCO2 (centres undefined),inactive
13,CC(=O)Nc1ccc(NC(=O)CN(c2cccc(C(C)=O)c2)S(C)(=O)=O)cc1,inactive
14,COc1ccc(-n2c(Cc3cccn3C)nnc2SCC(=O)Nc2ccccc2)cc1,inactive
15,CCOC(=O)c1cc2c(n(-c3ccccc3)c1=O)CC(C)(C)CC2=O,inactive
16,Cn1c(N)c(C(=O)CCl)c(=O)n(Cc2ccccc2)c1=O,inactive
17,O=C(O)c1cc(-c2ccccc2)on1,inactive
18,CN1CCN(C(CNC(=O)c2ccc(Br)o2)c2ccc(F)cc2)CC1 (centres undefined),inactive
19,CC(NC(=O)CSc1nnc2n1CCCCC2)c1ccccc1Cl (centres undefined),inactive
20,COc1cc(CN2CCNC(=O)C2CC(=O)N(Cc2nccn2C)C(C)C)cc(OC)c1 (centres undefined),inactive
